Most compounds without a hit are left out; they make up all but 4.7% or so of the library.
ATXN2 expr inh = inhibitors of ATXN2 expression | HEK-293 ATXN2-luciferase reporter, luminescence, 24 h | Potency, µM (titrated, usually from 57 µM), for the others: at the highest dose activity change, negative = inhibition, usual class: inhibitors | 0.72% of 360,000 active | AID 1745845; note: potency is the fitted concentration of half-maximal effect; % is set by controls: 0 for no effect and ±100 for the full control effect; nearly all actives have a fitted effect of over 55% in size
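qHTS (up to 57 uM final) was run with 24 h compound exposure of reporter cells at 37 °C. Each well was multiplexed: SteadyGlo luminescence measured ATXN2-luciferase expression after a fluorogenic Gly-Phe-AFC viability readout (25 uM final).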
D3 ag = D3 dopamine receptor (human) agonism; P35462; D3R DiscoveRx beta-arrestin cells, luminescence, 90 min; max activation, %; 0.58% of 410,000 active; AID 652048; in the data active = max activation above about 30%; note: 0% is about no effect
Target sequence (P35462 whole entry, looked up): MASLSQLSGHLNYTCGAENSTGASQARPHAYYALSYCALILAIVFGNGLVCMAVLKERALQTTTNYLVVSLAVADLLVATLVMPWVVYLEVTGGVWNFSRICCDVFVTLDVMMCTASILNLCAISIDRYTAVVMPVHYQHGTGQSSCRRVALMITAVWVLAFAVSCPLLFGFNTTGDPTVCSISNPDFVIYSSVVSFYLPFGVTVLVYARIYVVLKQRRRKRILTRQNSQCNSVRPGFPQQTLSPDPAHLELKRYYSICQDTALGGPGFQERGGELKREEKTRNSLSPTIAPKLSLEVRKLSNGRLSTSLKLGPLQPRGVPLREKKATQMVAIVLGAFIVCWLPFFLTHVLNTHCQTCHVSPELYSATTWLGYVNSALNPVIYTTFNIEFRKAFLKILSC
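Agonist-mode cell screen: cells plated at 1500/well and incubated overnight at 37 °C, then exposed to library compounds for 90 min at 37 °C. Detection reagent was added for 30–60 min at room temperature, and luminescence was read.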
HepG2 viability = HepG2 cytotoxicity, counter-screen for TGF-b inhibitors; AID 588856; HepG2 CAGA-GFP viability, ATP luminescence, 18 h; Potency, µM (titrated, usually from 46.1 µM), without a hit: at the top dose activity change, negative = cytotoxicity, actives largely listed as cytotoxic; 0.76% of 410,000 active; note: potency is the fitted concentration of half-maximal effect
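CellTiter-Glo luminescence gave cytotoxicity after 18 hours at 37 degrees C. The cells were HepG2 CAGA-GFP in 1% FBS DMEM, stimulated with 500 pg/mL TGF-beta after compound addition. %Activity was normalised to no-cell wells (complete cell-killing) and DMSO (no toxicity), and curves were fitted and classified.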
DRD3 antagonist = antagonists of human D3 dopamine receptor; 2.5% of 360,000 active; D3R cells, DiscoveRx beta-arrestin luminescence, antagonist mode; stronger effect = lower value; max response, negative = inhibition, %; AID 652054; in the data active = max response below about -50%; inconclusive = no clear call, values can overlap the other calls; note: % is set by controls: 0 for no effect and ±100 for the full control effect
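Cells expressing the human receptor were seeded at 1500 cells/well, incubated overnight at 37 degrees C in 5% CO2, then exposed to library compounds with dopamine controls for 90 minutes at 37 degrees C before luminescent detection.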
ATXN viability = viability counter-screen for ATXN expression inhibitors | S2 cells (HEK-293 line with an ATXN2-luciferase reporter) viability, CellTiter-Fluor protease fluorescence, 24 h | Potency, µM (highest dose often 56.7 µM), most hits filed as cytotoxic | 0.49% of 400,000 active; note: potency is the fitted concentration of half-maximal effect; nearly all actives have a fitted effect of over 40% in size
TGFb inhibitor = blocks TGF-b signaling; HepG2 CAGA-GFP TGF-b/SMAD3 reporter, GFP fluorescence, 18 h; TGF-beta stimulated, 500 pg/mL final; 1.2% of 410,000 active; AID 588855; Potency, µM (series often up to 46.1 µM), for inactives: top-dose activity, negative = inhibition, most hits filed as inhibitors; note: potency is the fitted concentration of half-maximal effect; % is set by controls: 0 for no effect and ±100 for the full control effect; nearly all actives have a fitted effect of over 65% in size
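Smad-responsive CAGA-GFP expression was quantified in HEPG2 cells exposed to compounds and 500 pg/mL final TGF-beta for 18 h at 37 degrees C; unstimulated wells defined full inhibition.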
* marks the source's active call; other numbers are inactive results; i = inactive; u = inconclusive; x = no result shown. Unless noted, calls come from the whole dose curve; as a rule, active = well fitted curve in the direction sought with a large enough effect; inconclusive = small, poorly fitted or top-dose-only effect, or another doubt; inactive = no such curve, though single readings can be large; an effect the other way counts as inactive or inconclusive.

SMILES	ATXN2 expr inh	D3 ag	HepG2 viability	DRD3 antagonist	ATXN viability	TGFb inhibitor
COc1ccc(-c2cn[nH]c2-c2ccc(OCc3ccccc3F)cc2O)cc1OC	u	2.6	-87.9%	-12.6	u	15.8µM*
O=C(CCc1ccccc1)NC1(Cc2ccccc2)CCN(CCCc2ccccc2)C1=O (stereo unspecified)	u	2.3	-22.6%	-23.9	u	12.6µM*
COc1ccc(C(=O)Nc2ccc3c(c2)nc(CN2CCCC2)n3C)cc1	-2.5%	44.9*	-8.7%	-16.9	i	-12.3%
CCc1ccc(CNC(=O)c2sc3ncnc(N(C)C4CCCCC4)c3c2C)cc1	-29.6%	6.0	-4.3%	x	u	u
Cc1ccc(-c2cnc(N)n2C)cc1C	5.2%	4.3	1.2%	-101.2*	i	0.7%
COCCNC(=O)CSc1nc(-c2ccc(OC)c(OC)c2)cc(C(F)(F)F)n1	9.1%	0.4	17.1%	14.0	u	-12.0%
CC(=O)O[C@H]1C(=O)[C@@]2(C)[C@H]([C@H](OC(=O)c3ccccc3)[C@]3(O)C[C@H](OC(=O)[C@H](O)C(NC(=O)c4ccccc4)c4ccccc4)C(C)=C1C3(C)C)[C@]1(OC(C)=O)CO[C@@H]1C[C@@H]2O (stereo partly specified)	-25.0%	6.9	-9.1%	32.4	u	u
CCOc1ccc(S(=O)(=O)N(C(C)=O)c2ccc3oc(C)c(C(=O)OC)c3c2)cc1	x	1.3	-30.9%	x	x	u
CC(=O)Nc1ccc(OCC(O)Cn2c3ccccc3c3ccccc32)cc1 (stereo unspecified)	-26.7%	-4.6	-15.5%	-13.7	u	u
Cc1ccc2ncc(C(=O)NCCc3ccc(S(N)(=O)=O)cc3)c(=O)n2c1	x	-4.9	-47.1%	x	x	u
COCC(=O)N(C)CC1CCCN(CCc2ccccc2OC)C1 (stereo unspecified)	1.1%	-11.9	-16.6%	-64.1*	i	14.3%
CO[C@]1(NC(=O)Cc2cccs2)C(=O)N2C(C(=O)O)=C(COC(N)=O)CS[C@H]21	x	x	x	x	i	x
CCOc1ccc(CCn2c(-c3ccco3)nc3ccccc3c2=O)cc1OCC	u	35.9*	-21.6%	28.1	u	-2.0%
Cc1onc(-c2c(F)cccc2Cl)c1C(=O)N1CCc2ccccc21	-11.6%	33.8*	-7.3%	7.1	i	15.6%
Cc1ccc2c(c1)C(CCN)C(=O)N2Cc1ccccc1 (stereo unspecified)	-14.3%	-30.4	7.7%	-105.9*	i	31.6%
COc1ccc(C2CC(c3ccccc3)=NN2c2ccc(S(N)(=O)=O)cc2)cc1 (stereo unspecified)	-3.4%	3.2	-43.9%	13.3	x	u
CCc1ccc(OCCCCn2c(CCNC(=O)C3CCCCC3)nc3ccccc32)cc1	x	x	-13.7%	x	x	-8.7%
O=C(Nc1nc2c(s1)CCCC2)c1cccs1	24.1%	-0.4	10µM*	23.4	i	-3.4%
Cc1ccc(-n2ccnc(NCCc3ccc(S(N)(=O)=O)cc3)c2=O)c(C)c1	-16.7%	7.2	-36.1%	x	i	u
CCn1cc(C(=O)OCC(=O)Nc2cccc(C(C)=O)c2)c(=O)c2ccc(C)nc21	1.3%	-10.7	6.9%	x	i	16.2%
CCC[C@@H]1C[C@@H](C(=O)N[C@@H]([C@H]2O[C@H](SC)[C@H](OP(=O)(O)O)[C@@H](O)[C@H]2O)[C@H](C)Cl)N(C)C1	x	-1.0	x	x	i	x
CCN1C(=O)/C(=C/c2nc3ccccc3c(=O)n2-c2ccccc2)c2ccccc21	u	-5.3	15.8µM*	u	u	5.7%
O=C(CS(=O)Cc1ccco1)NC/C=C\COc1cc(CN2CCCCC2)ccn1 (stereo unspecified)	6.0%	-13.0	x	x	i	x
FC(F)(F)c1cccc(-c2nnn3c2nc(NC2CCCCC2)c2ccccc23)c1	9.4%	0.9	-2.0%	x	i	-16.4%
CCCCC(CC)CNC(=O)CCCc1nnc2n(CCC)c(=O)c3sccc3n12 (stereo unspecified)	-37.3%	17.3	-21.7%	x	17.8µM*	u
SMILES	ATXN2 expr inh	D3 ag	HepG2 viability	DRD3 antagonist	ATXN viability	TGFb inhibitor
CCOC(=O)c1c(C(=O)OCC)c(C)n(N2C(=O)CSC2=S)c1C	0.5%	-2.1	1.3%	-62.1*	i	u
Cc1nnc(NC(=O)C2CCN(C(=O)c3ccsc3)CC2)s1	x	x	-14.0%	x	x	-4.8%
N#Cc1c(-c2ccc(Cl)cc2)cc(-c2cccs2)nc1SCC(=O)O	-8.7%	1.3	-1.9%	-27.0	i	4.3%
CC(=O)Nc1cc(-c2cccc(C(=O)NCCO)c2)cn2c(-c3cccc(C(F)(F)F)c3)cnc12	u	-5.3	-110.5%	-21.0	31.6µM*	u
CC1(C(=O)NCc2ccccc2)Cc2c(-c3ccc(C(N)=O)cc3)ccnc2O1 (stereo unspecified)	0.3%	58.5*	-2.9%	u	i	23.5%
S=C(NCCCc1cnc[nH]1)NCCCN(Cc1ccc(Cl)cc1)c1ncc(Br)cn1	x	x	-90.7%	x	x	17.8µM*
CC(=O)N/C(=C/c1ccccc1)c1sc2ccccc2[n+]1CCCCI	x	x	2.8%	x	x	12.2%
O=C1N/C(=N\N=C\c2ccco2)SC1Cc1ccccc1[N+](=O)[O-] (stereo unspecified)	x	-0.1	-14.6%	-7.1	11.2µM*	-29.3%
Cc1cc(CN2CCCC(CO)(Cc3cccc(Cl)c3)C2)n[nH]1 (stereo unspecified)	-14.0%	-17.8	-15.5%	-3.0	i	-6.7%
Cc1onc(-c2c(F)cccc2Cl)c1C(=O)NCc1ccccn1	-0.5%	-3.7	5.5%	14.8	i	-12.5%

Source: PubChem BioAssay (National Center for Advancing Translational Sciences (NCATS))
